About 83,000 compounds went through this panel and 20% of them were active in at least one assay; those are over-represented in the sample as a whole.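 Assay: single dose, 48 h. Readout: percent growth (0 = no net growth; negative = cell death). Active: <10.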 A number with no mark means an inactive call. Active and inactive are the calls of the source.

Among the test systems are SR leukemia; RPMI-8226 leukemia; OVCAR-8 ovarian; OVCAR-5 ovarian; OVCAR-4 ovarian; SK-OV-3 ovarian; IGROV1 ovarian; OVCAR-3 ovarian; HS 578T breast; NCI/ADR-RES ovarian; T-47D breast; BT-549 breast; MDA-MB-435 melanoma; SW-620 colon; MCF7 breast; HCT-116 colon; HCC-2998 colon; KM12 colon.
Holding throughout (assay): NCI-60 one-dose screen, 48 h (100 = growth as untreated, 0 = no growth, -100 = all killed)
Details in all cases: 10 µM unless noted

In the case of `CC(=O)c1ccc(Nc2nc(SCC(C)C)nc(-c3ccccc3)c2C#N)cc1`, the growth was 110% in the assay on SR leukemia; 111% with RPMI-8226 leukemia; 70% in the assay on OVCAR-8 ovarian; 109% in the assay on OVCAR-5 ovarian; 103% with OVCAR-4 ovarian; 79.7% in the assay with SK-OV-3 ovarian. Further, the growth in the assay on IGROV1 ovarian is 88.6%; with OVCAR-3 ovarian, 122%; with HS 578T breast, 44.6%; with NCI/ADR-RES ovarian it was 89.1%; with T-47D breast, 94.5%; with BT-549 breast it was 92%. The growth with MDA-MB-435 melanoma was 106%; in the assay with SW-620 colon it was 117%; in the assay on MCF7 breast, 100%; with HCT-116 colon, 83.7%; in the assay with HCC-2998 colon, 105%; in the assay with KM12 colon, 112%.
Consider `COC(=O)C1(C)CCC[C@]2(C)[C@H]3C[C@H]4C(C(C)C)=C[C@]3(CC[C@@H]12)[C@H]1[C@@H]4[C@@H](OC(=O)c2ccco2)CC[C@@H]1OC(=O)c1ccco1` (some centres undefined), for which the growth in the assay with SR leukemia was 93.4%; with RPMI-8226 leukemia, 99.5%; in the assay with OVCAR-8 ovarian it was 100%; with OVCAR-5 ovarian, 107%; in the assay with OVCAR-4 ovarian it was 103%; in the assay with SK-OV-3 ovarian, 115%. Moreover, the growth was 99.4% with IGROV1 ovarian; 123% in the assay on OVCAR-3 ovarian; 110% in the assay with HS 578T breast; 107% with NCI/ADR-RES ovarian; 98.9% with T-47D breast; 99.8% with BT-549 breast. The growth in the assay on MDA-MB-435 melanoma is 104%; in the assay on SW-620 colon, 102%; with MCF7 breast it was 98.3%; in the assay with HCT-116 colon, 110%; with HCC-2998 colon, 108%; with KM12 colon, 105%.
As to `CNC(=O)c1cc(-c2ccc(NS(=O)(=O)c3ccc(C)cc3)cc2)nc2cccnc12`, the growth was 113% in the assay with SR leukemia; 110% with RPMI-8226 leukemia; 99.5% in the assay with OVCAR-8 ovarian; 117% with OVCAR-5 ovarian; 99.5% with OVCAR-4 ovarian; 107% in the assay on SK-OV-3 ovarian. In addition, the growth in the assay on IGROV1 ovarian is 97.4%; with OVCAR-3 ovarian it was 111%; with HS 578T breast, 104%; in the assay with NCI/ADR-RES ovarian, 100%; in the assay on T-47D breast it was 98%; with BT-549 breast it was 110%. In addition, the growth in the assay with MDA-MB-435 melanoma was 109%; in the assay with SW-620 colon it was 107%; in the assay with MCF7 breast, 72.9%; in the assay on HCT-116 colon, 111%; in the assay with HCC-2998 colon, 108%; in the assay with KM12 colon it was 101%.
With `CCN(CC)c1ccc2c(c1)Oc1nc(N)c(C#N)c(N)c1C2Sc1ccc(C)cc1` (centres undefined), the growth was -22% (active) in the assay with SR leukemia; -22.9% (active) with RPMI-8226 leukemia; -57.9% (active) in the assay with OVCAR-8 ovarian; -88.6% (active) with OVCAR-5 ovarian; -96.7% (active) in the assay on OVCAR-4 ovarian; -89.3% (active) in the assay with SK-OV-3 ovarian. The growth is -87.4% (active) with IGROV1 ovarian; -54% (active) in the assay on OVCAR-3 ovarian; -18.8% (active) in the assay with HS 578T breast; -17.9% (active) with NCI/ADR-RES ovarian; -41.8% (active) in the assay on T-47D breast; 58.8% with BT-549 breast. Also, the growth in the assay on MDA-MB-435 melanoma was -95.5% (active); in the assay on SW-620 colon, -62.5% (active); with MCF7 breast, -70.7% (active); with HCT-116 colon it was -80.2% (active); in the assay on HCC-2998 colon, -90.2% (active); with KM12 colon, -48.8% (active).
As to `CCCn1cnc2c(c1=N)C(c1ccc(F)cc1)c1sc3c(CC)cccc3c1O2` (centres undefined), the growth in the assay on SR leukemia was 1.23% (active); in the assay on RPMI-8226 leukemia it was 4.79% (active); in the assay with OVCAR-8 ovarian, 26.2%; in the assay on OVCAR-5 ovarian it was 23.3%; in the assay on OVCAR-4 ovarian, 26.6%; with SK-OV-3 ovarian it was 40.3%. The growth was 10.2% with IGROV1 ovarian; -10.2% (active) with OVCAR-3 ovarian; 16.5% in the assay with HS 578T breast; -13.9% (active) in the assay on NCI/ADR-RES ovarian; 72.7% in the assay on T-47D breast; -25.2% (active) with MDA-MB-435 melanoma. In addition, the growth was 17.7% with SW-620 colon; 18.1% with MCF7 breast; 7.53% (active) in the assay with HCT-116 colon; 24.2% in the assay on HCC-2998 colon; 10.7% with KM12 colon.
For the molecule `CC(C)C[C@@H]1N[C@@]2(C(=O)Nc3ccccc32)[C@@H](c2ccc(F)cc2)[C@@H]1C(=O)c1ccc(O)cc1`, the growth is 73.5% with SR leukemia; 91.2% with RPMI-8226 leukemia; 97.1% with OVCAR-8 ovarian; 95.6% in the assay with OVCAR-5 ovarian; 89.6% in the assay with OVCAR-4 ovarian; 108% with SK-OV-3 ovarian. The growth is 53.4% with IGROV1 ovarian; 96.9% with OVCAR-3 ovarian; 84.5% in the assay with HS 578T breast; 94.1% in the assay with NCI/ADR-RES ovarian; 76.5% with T-47D breast; 113% in the assay on BT-549 breast. The growth with MDA-MB-435 melanoma is 102%; in the assay on SW-620 colon it was 101%; in the assay on MCF7 breast, 92.5%; in the assay with HCT-116 colon, 86.7%; with HCC-2998 colon, 108%; in the assay on KM12 colon, 96.1%.
For `CNC(=O)c1cc(-n2ccc3cc(NC(=O)Nc4ccc(N5CCOCC5)c(C(F)(F)F)c4)ccc32)ccn1`, the growth in the assay on SR leukemia was 9.16% (active); in the assay with RPMI-8226 leukemia, -26.7% (active); in the assay with OVCAR-8 ovarian, 60.6%; in the assay on OVCAR-5 ovarian, 65.1%; in the assay on OVCAR-4 ovarian it was 40.6%; in the assay with SK-OV-3 ovarian, 102%. Besides, the growth is 32.3% in the assay with IGROV1 ovarian; 76.4% in the assay on OVCAR-3 ovarian; 32.2% in the assay on HS 578T breast; 47.9% in the assay with NCI/ADR-RES ovarian; 47% in the assay on T-47D breast; 40.2% with MDA-MB-435 melanoma. Also, the growth in the assay with SW-620 colon is 62.5%; with MCF7 breast, 35.3%; with HCT-116 colon, 20.5%; in the assay with HCC-2998 colon, 87.4%; in the assay on KM12 colon, 7.44% (active).
As for `CC(=O)Nc1cccc(Nc2nc(N[C@H](C)c3ccccc3)c3ccccc3n2)c1`, the growth in the assay with SR leukemia was -7.47% (active); in the assay on RPMI-8226 leukemia it was -20.3% (active); with OVCAR-8 ovarian, 74.8%; in the assay with OVCAR-5 ovarian, 70.6%; in the assay on OVCAR-4 ovarian it was 34.9%; in the assay with SK-OV-3 ovarian, 94.8%. For the same molecule, the growth in the assay with IGROV1 ovarian was 51.8%; with OVCAR-3 ovarian, 55.9%; with HS 578T breast it was 80.5%; with NCI/ADR-RES ovarian, 39.1%; in the assay with T-47D breast it was 78.8%; in the assay on MDA-MB-435 melanoma, 24.3%. For the same molecule, the growth in the assay with SW-620 colon was 61.5%; in the assay on MCF7 breast it was 27.8%; in the assay on HCT-116 colon, 31%; with HCC-2998 colon it was 88.7%; in the assay on KM12 colon it was 55.9%.
As to `COc1ccc(-c2nn(-c3ccc(S(C)(=O)=O)cc3)cc2/C=N/O)cc1`, the growth is 107% in the assay on SR leukemia; 102% with RPMI-8226 leukemia; 101% in the assay on OVCAR-8 ovarian; 101% with OVCAR-5 ovarian; 113% with OVCAR-4 ovarian; 108% with SK-OV-3 ovarian. Besides, the growth was 106% in the assay with IGROV1 ovarian; 122% in the assay on OVCAR-3 ovarian; 108% with HS 578T breast; 107% in the assay on NCI/ADR-RES ovarian; 106% in the assay with T-47D breast; 112% in the assay with BT-549 breast. For the same molecule, the growth with MDA-MB-435 melanoma was 109%; in the assay on SW-620 colon, 104%; in the assay on MCF7 breast, 106%; in the assay with HCT-116 colon, 107%; in the assay on HCC-2998 colon it was 115%; in the assay with KM12 colon it was 104%.

These data come from PubChem BioAssay (NCI).
